The entries come from a sample that favours hits as a whole.
Cruzain Triton: blocks cruzain activity in presence of Triton detergent; P25779; purified cruzain, Z-FR-AMC fluorescence, 0.01% Triton; Potency, µM, without a hit: max response, negative = inhibition, hits mostly inhibitors; actives 0.43% (n = 200,000); AID 1478;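 also: plate controls were neutral wells for no effect and buffer without enzyme for full effect; nearly all actives have a fitted effect of over 40% in size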
Target sequence (P25779 123-467 limits assumed): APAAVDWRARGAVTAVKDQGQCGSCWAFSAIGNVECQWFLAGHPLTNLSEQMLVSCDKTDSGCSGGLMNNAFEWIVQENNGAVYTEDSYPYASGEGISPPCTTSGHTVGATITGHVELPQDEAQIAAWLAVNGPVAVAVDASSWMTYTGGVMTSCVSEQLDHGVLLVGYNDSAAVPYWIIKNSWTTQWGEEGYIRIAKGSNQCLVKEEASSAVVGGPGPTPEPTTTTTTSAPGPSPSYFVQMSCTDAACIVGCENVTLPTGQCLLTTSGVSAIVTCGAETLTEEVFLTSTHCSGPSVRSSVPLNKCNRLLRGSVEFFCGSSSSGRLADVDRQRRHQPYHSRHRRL
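Purified cruzain (1.5 nM final) was preincubated with compounds for 15 min at room temperature in 100 mM sodium acetate pH 5.5, 5 mM DTT, 0.01% Triton X-100. Reaction started with 2 uM Z-FR-AMC; AMC fluorescence change over 60 s gave activity.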
Cruzain noTriton: inhibitors of Trypanosoma cruzi cruzain without detergent; P25779; purified cruzain, Z-FR-AMC fluorescence, no detergent; Potency, µM, without a hit: max response, negative = inhibition, most hits filed as inhibitors; actives 2.3% (n = 200,000);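 also: plate controls were enzyme without inhibitor for no effect and buffer without enzyme for full effect; nearly all actives have a fitted effect of over 40% in size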
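Detergent-free condition (0.00005% Triton X-100) in acetate buffer pH 5.5 with DTT. 1.5 nM enzyme and compound were pre-mixed 15 min, then 2 uM Z-FR-AMC substrate added; reaction progress from fluorescence change between first and third reads (60 s).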
NS1 inh: inhibitors of influenza NS1 protein function. actives 0.4% (n = 270,000). AID 2326. Potency, µM (top dose mostly 46.1 µM), for the others: top-dose activity, positive = more growth; calls by dose curve; also: actives are rising curves; nearly all actives have a fitted effect of over 50% in size
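Recovery from NS1-induced slow growth read by OD600 in budding yeast switched to galactose assay medium (pH 6.0, -URA) at 1:100 dilution. Compound 23 nl per well; the matching strain lacking NS1 serves as control.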
Active calls of the source: *. Unless noted, calls follow the shape of the dose curve; as a rule, active = well fitted curve in the direction sought with a large enough effect; inconclusive = small, poorly fitted or top-dose-only effect, or another doubt; inactive = no such curve, though single readings can be large; an effect the other way counts as inactive or inconclusive. Potency is read from the fitted curve at half-maximal effect.

COc1cc(C2N(Cc3ccccc3)CCN2Cc2ccccc2)ccc1OC(C)=O was read as NS1 inh -9.1%.
CCCC(=O)Nc1ccc(-c2ccc(NC(=O)CCC)cc2)cc1 was read as Cruzain Triton -0.7%, Cruzain noTriton 12.6µM* and NS1 inh 0.9%.
`Cc1ccc(C(=O)Oc2oc(-c3ccco3)nc2C=Nc2ccccc2)cc1` gave Cruzain Triton 10µM*, Cruzain noTriton 12.6µM* and NS1 inh -50.3%.
For CC(C)CC(=O)Nc1cccc2c1C(=O)N(c1ccccc1)C2=O the results were Cruzain Triton -6.7%, Cruzain noTriton -17.6% and NS1 inh -8.3%.
For COc1ccc(S(=O)(=O)N2CCOC2CNC(=O)C(=O)NCc2cccnc2)cc1C (stereo not given) the results were NS1 inh 8.8%.
CC(=O)c1cccc(CN2CCCC(N3CCN(c4ccccc4F)CC3)C2)c1 (stereo not given) was read as NS1 inh 8.1%.
For C=CCn1c(SCC(=O)Nc2ccccc2)nc2scc(-c3cccs3)c2c1=O the results were Cruzain Triton -6.1%, Cruzain noTriton 25.1µM* and NS1 inh -4.9%.
Screening CCNc1ccc(C(=O)N/N=C/c2c(C)nn(-c3ccccc3)c2N2CCCC2)cc1[N+](=O)[O-] returned Cruzain Triton -9.9%, Cruzain noTriton 5.7% and NS1 inh 16.1%.
`O=C1CS(=O)(=O)C2(C(=O)N(Cc3ccc(F)cc3)c3ccccc32)N1c1cccc(C(F)(F)F)c1` (stereo not given) gave Cruzain Triton -6.7% and Cruzain noTriton inconclusive.
`CCCOc1ccc(C2=NC(c3ccc(F)cc3)=Nc3ccc(OC)cc3N2)cc1` gave Cruzain Triton -3.9% and Cruzain noTriton 10µM*.
`COc1ccc(N(C)C(=O)Cc2c(C(=O)O)n(C)c3ccccc23)cc1` gave NS1 inh 7.3%.
`CC(C)(C)NC(=O)NC(=O)COC(=O)CNC(=O)C1CCCCC1` gave NS1 inh -2.9%.
`Cc1cc2oc(=O)cc(CN3CCOCC3)c2cc1C` gave Cruzain Triton 0.0%, Cruzain noTriton -8.8% and NS1 inh -5.3%.
For c1ccc(-c2nccc(-c3ccc(-n4cnc5ccccc54)cc3)n2)cc1 the results were Cruzain Triton -1.7%, Cruzain noTriton 15.8µM* and NS1 inh 1.6%.
For COc1ccc(S(=O)(=O)N(CCc2ccccc2)CC(=O)Nc2cc(C)cc(C)c2)cc1OC the results were Cruzain Triton -5.8% and Cruzain noTriton inconclusive.
Screening COc1ccc(-c2cc(C(=O)NCc3cccs3)no2)cc1OC returned NS1 inh -19.9%.
For COc1cc2c(Cc3c4c5c(cc(OC)c(OC)c5c5c(OC)c(OC)ccc35)CCN4C)c3c4c(cc(OC)c(OC)c4c2cc1OC)CCN3C the results were Cruzain Triton 1.9% and Cruzain noTriton 9.2%.
Screening O=C(N/N=C/c1cccc([N+](=O)[O-])c1)c1ccc(COc2ccccc2-c2ccccc2)cc1 returned Cruzain Triton -6.6%, Cruzain noTriton 20µM* and NS1 inh 12.6%.
C#CCOC(=O)[C@H](N)CC(N)=O was read as Cruzain Triton 8.3%, Cruzain noTriton 7.0% and NS1 inh 2.8%.
COc1ccc(-c2cc(C(=O)Nc3c(C)n(C)n(-c4ccccc4)c3=O)c3ccccc3n2)c(OC)c1 was read as NS1 inh 0.0%.
For O=C(CN1C(=O)c2ccccc2C1=O)NCc1ccc(F)cc1 the results were NS1 inh 19.8%.
Screening Cc1cc(C)c2c(CC(=O)Nc3c(C(=O)Nc4ccc(Cl)cc4)oc4ccccc34)coc2c1 returned Cruzain Triton -1.7% and Cruzain noTriton -25.0%.
For Cc1ccc(-n2c(C)cc(-c3csc(N)n3)c2C)cc1 the results were Cruzain Triton -0.7%, Cruzain noTriton 25.1µM* and NS1 inh 3.6%.
`O=C(O)COCC(=O)Nc1ccc2c(c1)CCC2` gave Cruzain Triton 3.0%, Cruzain noTriton -11.5% and NS1 inh -7.0%.
CC(=O)N1CCN(S(=O)(=O)c2cccc(C(=O)Nc3nc4c(s3)CCCC4)c2)CC1 was read as Cruzain Triton -9.0%, Cruzain noTriton inconclusive and NS1 inh 5.2%.
`Cc1ccc(CNC(=O)c2ccc3nc4[nH]c5ccccc5c4nc3c2)cc1` gave Cruzain Triton -5.8%, Cruzain noTriton 25.1µM* and NS1 inh 0.4%.
`Cc1cccc(OCC(=O)NC(C)C(=O)N/N=C/c2c(OCc3ccccc3)ccc3ccccc23)c1` (stereo not given) gave Cruzain Triton 0.5%, Cruzain noTriton 15.8µM* and NS1 inh 0.0%.
Screening COc1ccc(OC)c(NC(=O)CSc2nnc(-c3ccco3)n2-c2ccccc2)c1 returned Cruzain Triton -8.5%, Cruzain noTriton 10.0% and NS1 inh -38.6%.

Bioassay records from PubChem BioAssay.
